Laboratory results from ChEMBL document CHEMBL1157539, “Thousands of chemical starting points for antimalarial lead identification” (Nature, 2010).

How the values were obtained:
Plasmodium falciparum [1] = assay: GSK_TCMDC: Inhibition of Plasmodium falciparum 3D7 in whole red blood cells, using parasite LDH activity as an index of growth. Test compounds present at 2uM; assay type: functional
Plasmodium falciparum [2] = assay: GSK_TCMDC: Inhibition of Plasmodium falciparum Dd2 in whole red blood cells, using parasite LDH activity as an index of growth. Test compounds present at 2uM; assay type: functional

Row | Compound | Inhibition (Plasmodium falciparum [1]) [%] | Inhibition (Plasmodium falciparum [2]) [%]
1 | N=C(N)NC(=O)Nc1ccc(Cl)c(C(F)(F)F)c1 | 100 | 13
2 | CCCN(c1ccc(O)c(CN2CCCCC2)c1)c1ccc([N+](=O)[O-])cn1.O=C(O)C(=O)O | 99 | 96
3 | Cc1nc(C)c(-c2ccc(Cl)cc2)c(O)c1I | 93 | 96
4 | COc1ccc(Cc2c(Cl)nc3nc(N)nc(N)c3c2C)cc1 | 94 | 3
5 | Cc1nc(C)c(-c2cccc(Oc3ccc(Cl)cc3)c2)c(O)c1Br | 96 | 97
6 | Nc1ncc(-c2ccc(S(=O)(=O)Nc3ccc(C(=O)N[C@@H](CCC(=O)O)C(=O)O)cc3)cc2)c(=O)[nH]1 | 99 | 0
7 | Cc1c(Cc2ccc(C(C)C)cc2)cnc2nc(N)nc(N)c12 | 97 | 0
8 | Cl.Oc1c(CNC2CCCCC2)cc(Cl)c2ccccc12 | 98 | 100
9 | CN(Cc1cnc2nc(N)nc(N)c2n1)c1ccc(C(=O)N[C@H](CCC(=O)OC(C)(C)C)C(=O)N[C@@H](CCC(=O)OC(C)(C)C)C(=O)OC(C)(C)C)cc1 | 85 | 1
10 | CN=C(N)c1ccc(NC(=O)C=Cc2ccc(C(=O)Nc3ccc(C(N)=NC)cc3)cc2)cc1.Cl | 97 | 100
11 | Cc1nc(C)c(-c2ccc(S(=O)(=O)c3ccc(Cl)cc3)cc2)c(O)c1Br | 97 | 97
12 | Cc1nc2ccc(S(=O)(=O)Nc3ccc(C(=O)N[C@@H](CCC(=O)O)C(=O)O)cc3)cc2c(=O)[nH]1 | 94 | 2
13 | CN(C)C(=S)N/N=C1/C(=O)Nc2ccccc21 | 95 | 96
14 | COc1cc(Cc2cnc(N)nc2N)cc(OCCCCC#N)c1OC | 86 | 0
15 | Cc1nc2nc(N)nc(N)c2c(C)c1Cc1ccc(N)cc1.Cl | 97 | 0
16 | CCc1cc(COc2ccc(CNCCC(C)C)cc2I)c(OCc2ccccc2)c(COc2ccc(CNCCC(C)C)cc2I)c1.Cl | 89 | 15
17 | CCCCCCCN(Cc1ccc(OC(C)(C)C(=O)OCC)cc1)C(=O)Nc1ccc(Cl)cc1OCC | 95 | 89
18 | CCOc1ccc(CNCCCCCCNCc2ccc(OCC)c3ccccc23)c2ccccc12.CS(=O)(=O)O | 100 | 75
19 | CCN(c1ccc(O)c(CN2CCCCC2)c1)c1ccc([N+](=O)[O-])cn1.Cl | 94 | 64
20 | CC(C)Oc1ccc2ccccc2c1CNCCCCCCNCc1c(OC(C)C)ccc2ccccc12.CS(=O)(=O)O | 99 | 90
21 | COc1cccc(Cn2ccc3c4c(N)nc(N)nc4ccc32)c1 | 99 | 96

Row | Compound | Inhibition (Plasmodium falciparum [1]) [%] | Inhibition (Plasmodium falciparum [2]) [%]
22 | CC(=O)Oc1c(Cl)c(C)nc(C)c1-c1ccc(Oc2ccc(Cl)cc2)cc1 | 98 | 96
23 | COc1ccc(-c2cnc(N)nc2N)cc1Cl | 84 | 1
24 | CCOc1cc(Cc2cnc(N)nc2N)cc(Br)c1OC | 83 | 3
25 | Nc1nc(N)c2cc(Cc3ccccc3Cl)cnc2n1 | 93 | 0
26 | N=C(N)NC(=O)Nc1cc(Br)c(Cl)c(C(F)(F)F)c1 | 100 | 91
27 | CCCCN(CCCC)CCCN(CCCN(CCCC)CCCC)c1cc(C)nc(Nc2ccc(Cl)cc2)n1.O=C(O)C(=O)O | 100 | 99
28 | Cl.c1ccc2c(NCCOCCNc3c4ccccc4nc4ccccc34)c3ccccc3nc2c1 | 94 | 0
29 | Nc1nc(Cc2ccc(Cl)cc2)nc(Cc2ccc(Cl)cc2)n1 | 85 | 0
30 | COc1ccc2c(O)c(Br)c(C)nc2c1 | 89 | 74
31 | CCOC(=O)N1CCN(CCCCCNc2cc(C)nc(NC(=N)Nc3ccc(Cl)cc3)n2)CC1.Cl | 100 | 0
32 | CC(C)Cn1cc2c(ccc3nc(N)nc(N)c32)n1 | 97 | 2
33 | Nc1nc(N)c2c(ccc3c2cnn3Cc2cccnc2)n1 | 95 | 96
34 | CCCCCCCc1c(C)[nH]c2ccc(F)cc2c1=O | 98 | 96
35 | CC(=O)Nc1ccc(OCCCCCOc2ccc(NC(C)=O)cc2Cl)c(Cl)c1 | 93 | 0
36 | CCCCNCc1ccc(OCc2cccc(COc3ccc(CNCCCC)cc3I)c2)c(I)c1.Cl | 87 | 13
37 | COc1ccc(Cc2cnc3nc(N)nc(N)c3c2C)cc1OC.O=S(=O)(O)CCO | 93 | 97
38 | CCOc1cc(Cc2cnc(N)nc2N)ccc1OC.Cl | 88 | 0
39 | CCc1ccc(Cc2cnc3nc(N)nc(N)c3c2C)cc1CC | 97 | 0
40 | COc1ccc(OC)c(CC2c3ccc(Br)c(O)c3CCN2C)c1.Cl (configuration not stated) | 98 | 97
41 | Nc1nc(N)c2c(ccc3[nH]c(-c4ccccc4Cl)nc32)n1 | 100 | 100
